We go through 40 compounds from PubChem BioAssay (Tox21).

“And” between values parts separate entries of the source, which are not always exact repeats. Equal entries are not always repeated. The source made the active and inactive calls. Calls come from the whole dose curve.
% is set by controls: 0 for no effect and ±100 for the full control effect; potency is the fitted concentration of half-maximal effect.

This experiment in a line: qHTS assay to identify small molecule agonists of the sonic hedgehog signaling (Shh) pathway (AID 1259368).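 For activity change: NIH/3T3-derived 3T3Gli1-Luc cells carrying a stable Gli1-driven firefly luciferase reporter.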 Note: nearly all actives have a fitted effect of over 15% in size. The note with it: NIH/3T3 Gli1-Luc reporter, luciferase, 24 h; series mostly up to 92.4 µM; activity change: at the top concentration. The gist of the method: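 3T3Gli1-Luc (NIH/3T3 clone, stable Gli1-Luc); 4 hr pre-incubation, then cpd in DMSO 24 hr, 37 C/5% CO2; luciferase reagent 30 min RT; luminescence.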
(In general: Quantitative high-throughput screening tests each substance at several concentrations.)
As for `CC(CCc1ccc2c(c1)OCO2)NN` (stereo not given), the “activity change” value is 0.0601% [at 42.5 µM, active compounds read high] (inactive).

For the compound `CC(C)c1nnc2ccc(-c3ocnc3-c3cc(F)ccc3F)cn12`, the “activity change” value is -4.05% (inactive).

`Cc1cc(S(=O)(=O)O)ccc1N=Nc1c(O)ccc2ccccc12`: the “activity change” value was -2.05% (inactive).

For `OC/C(Br)=C(\Br)CO`, the “activity change” value is 0.703% (inactive).

In the case of `CN1CCCN=C1/C=C/c1cccs1`, the “activity change” value was 0.0035% [at 42.5 µM, active compounds read high] (inactive).

`CC1(C)C(=O)N(Br)C(=O)N1Cl`: the “activity change” value was 0.111% (inactive).

As to `CCC(C(=O)OCCOCCN(CC)CC)c1ccccc1` (stereo not given), the “activity change” value is 0.923% [at 42.5 µM, active compounds read high] (inactive).

As to `O=C(O)c1cccc(O)c1`, the “activity change” value is 0.693% (inactive).

Turning to `NC(=O)Nc1ccc(Cl)cc1`, the “activity change” value was 0.148% (inactive).

As to `O=C(O)c1ccc(CO)o1`, the “activity change” value was 0.265% (inactive).

For the compound `CCCCCCOC(=O)C(C)C`, the “activity change” value was -2.59% (inactive).

Consider `CCCCCCCCCCCC[N+](C)(C)CCCS(=O)(=O)[O-]`, for which the “activity change” value is -0.197% (inactive).

With `CCCOCCOCCO`, the “activity change” value is 0.282% (inactive).

Turning to `Cc1cc(O)c2c(O)c3c(O)cccc3cc2c1`, the “activity change” value is 0.347% [at 42.5 µM, active compounds read high] (inactive).

For the compound `Cn1c(=O)c2c(ncn2CC(=O)O)n(C)c1=O`, the “activity change” value was -0.888% [at 42.5 µM, active compounds read high] (inactive).

In the case of `CC#N`, the “activity change” value was 0.445% (inactive).

`CO[C@H]1O[C@H](CO)[C@@H](O)[C@H](O)[C@H]1O`: the “activity change” value was -0.258% (inactive).

`CCOC(=O)C(C)Oc1ccc(Oc2nc3ccc(Cl)cc3o2)cc1` (stereo not given): the “activity change” value was 2.35% (inactive).

On to `Cc1oncc1C(=O)Nc1ccc(C(F)(F)F)cc1`, for which the Potency is 15.4 µM (active) and 9.44 µM (active).

Turning to `CC1CN(c2cc3c(cc2F)c(=O)c(C(=O)O)cn3-c2ccc(F)cc2F)CCN1` (stereo not given), the activity change is 0.373% [at 8.39 µM, active compounds read high] (inactive).

Regarding `COC(OC)(C(=O)c1ccccc1)c1ccccc1`, the “activity change” value was -1.47% (inactive).

Turning to `O=c1[nH]c2ccc(S(=O)CCN3CCC(Cc4ccc(F)cc4)CC3)cc2o1` (stereo not given), the “activity change” value is 3.97% (inactive).

For `Cc1nc2ccccc2s1`, the “activity change” value was -0.332% (inactive).

For `CCOCCn1c(C2CCN(CCc3ccc(C(C)(C)C(=O)O)cc3)CC2)nc2ccccc21`, the “activity change” value is -0.174% [at 42.5 µM, active compounds read high] (inactive).

Regarding `CC(=O)Nc1ccc(N)cc1`, the “activity change” value was -1.82% (inactive).

In the case of `CCC(=O)OC/C=C/c1ccccc1`, the Potency result was “inactive”.

Regarding `CN1CCN(c2c(F)cc3c(=O)c(C(=O)O)cn4c3c2OCN4C)CC1`, the activity change was -1.02% [at 18.9 µM, active compounds read high] (inactive).

As to `CCC(C)=O`, the “activity change” value is -0.447% (inactive).

With `O=S(=O)(c1ccccc1)c1ccc(Cl)cc1`, the “activity change” value was 0.451% (inactive).

Take `O=C(CCC1CCN(Cc2ccccc2)CC1)c1ccc2c(c1)NCCCC2`: the “activity change” value was 0.813% [at 42.5 µM, active compounds read high] (inactive).

As to `CCn1nc(C)c2c1C(=O)NCC(c1ccc(O)cc1)=N2`, the “activity change” value is 0.0589% (inactive).

For `CCc1nn(CCCN2CCN(c3cccc(Cl)c3)CC2)c(=O)n1CCOc1ccccc1`, the “activity change” value is -1.73% [at 42.5 µM, active compounds read high] (inactive).

As for `C[Si](NC1CCCCC1)(NC1CCCCC1)NC1CCCCC1`, the “activity change” value was -5.92% (inactive).

Turning to `CC(C)(C)C(=O)C(Oc1ccc(Cl)cc1)n1ccnc1` (stereo not given), the “activity change” value was -0.428% [at 42.5 µM, active compounds read high] (inactive).

Consider `Cc1cc2nc3ccc(=[N+](C)C)cc-3sc2cc1N`, for which the “activity change” value is -5.24% [at 42.5 µM, active compounds read high] (inactive).

`CN(C)C(=O)Nc1ccc(Oc2ccc(Cl)cc2)cc1`: the “activity change” value was 2.61% (inactive).

`Nc1nc(Cl)nc2c1ncn2[C@@H]1O[C@H](CO)[C@@H](O)[C@@H]1F`: the “activity change” value was 0.297% [at 42.5 µM, active compounds read high] (inactive).

`CCOc1cc(N)c(Cl)cc1C(=O)NCC1CN(Cc2ccc(F)cc2)CCO1` (stereo not given): the “activity change” value was 0.625% [at 42.5 µM, active compounds read high] (inactive).

On to `CC(=O)OCC(=O)[C@H]1CC[C@H]2[C@@H]3CCC4=CC(=O)CC[C@]4(C)[C@H]3CC[C@]12C`, for which the “activity change” value was -1.22% [at 42.5 µM, active compounds read high] (inactive).

In the case of `Cc1cc(OI)c(C(C)C)cc1-c1cc(C(C)C)c(OI)cc1C`, the “activity change” value was -0.758% [at 42.5 µM, active compounds read high] (inactive).
